A selection: hits, their analogues and other compounds. The true share with any hit is near 2.7%.
12-LOX inh = ALOX12 (human) lipoxygenase inhibition; P18054; purified 12hLO, xylenol orange hydroperoxide absorbance; Potency, µM (highest dose often 108 µM), without a hit: top-dose activity change, negative = inhibition, most hits filed as inhibitors; 580,000 compounds, 1.1% hits; AID 1671190; further: potency means the concentration at half of the fitted maximal effect; on the % scale 0 is the no-effect control and ±100 the full control effect
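Purified human 12hLO at 150 nM in 25 mM Hepes, 0.01% Triton X-100, pH 7.0, preincubated 15 min at room temperature with compound. Reaction started with 40 uM arachidonic acid, 30 min at room temperature. Hydroperoxide measured by Fe-xylenol orange, 573/405 nm absorbance ratio.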
Nrf2 ARE act = activators of Nrf2 (ARE) signaling. AREc32 ARE-luciferase reporter (MCF7-derived line), luminescence, 24 h. Potency, µM (series often up to 46.1 µM), for the others: at the highest dose activation, actives largely listed as activators. 410,000 compounds, 0.31% hits. AID 624171; further: potency means the concentration at half of the fitted maximal effect; % of control where 0% means no effect; nearly all actives have a fitted effect of over 65% in size
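Cells of the AREc32 ARE-luciferase line are plated in OPTI-MEM containing 5% FBS and left overnight at 37 deg C. Compounds are pinned in, incubation continues 24 hr, and firefly luciferase signal is then measured.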
IDH1 R132H inh = blocks human mutant IDH1 R132H enzyme. O75874. IDH1-R132H enzyme, NADPH consumption, diaphorase/resazurin fluorescence. Potency, µM (top dose mostly 76.6 µM), for the others: at the top dose activity change, negative = inhibition, most hits filed as inhibitors. 390,000 compounds, 0.093% hits. AID 602179; further: potency means the concentration at half of the fitted maximal effect; on the % scale 0 is the no-effect control and ±100 the full control effect; nearly all actives have a fitted effect of over 65% in size
Target sequence (O75874 whole entry R132H, stated change not applied): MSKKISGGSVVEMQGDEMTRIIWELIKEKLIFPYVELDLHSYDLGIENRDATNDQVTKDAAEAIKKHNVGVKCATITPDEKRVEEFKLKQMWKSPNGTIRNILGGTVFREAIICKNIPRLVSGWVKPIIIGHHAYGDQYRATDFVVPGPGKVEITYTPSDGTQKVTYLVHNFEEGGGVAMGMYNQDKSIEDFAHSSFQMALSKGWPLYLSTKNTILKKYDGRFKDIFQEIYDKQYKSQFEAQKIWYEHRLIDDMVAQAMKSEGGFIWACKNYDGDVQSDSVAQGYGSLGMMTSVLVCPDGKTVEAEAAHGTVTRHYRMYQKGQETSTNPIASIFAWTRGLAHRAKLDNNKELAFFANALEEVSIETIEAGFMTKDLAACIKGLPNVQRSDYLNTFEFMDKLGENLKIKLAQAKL
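IDH1-R132H (0.5 ug/mL dispensed) in pH 7.5 Tris buffer was preincubated 30 min with compound, then given a substrate mix of 0.016 mM NADPH and 2 mM alpha-KG for 80 min at room temperature; remaining NADPH was read by diaphorase/resazurin fluorescence.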
LDHA block = inhibitors of human lactate dehydrogenase A. activity change, % (values are at about 110 or 230 µM). purified LDHA, NADH/diaphorase-resazurin fluorescence; active compounds read low. AID 1347041. 480,000 compounds, 0.15% hits. P00338; in the data active means activity change below about -30%; inconclusive means mostly about -25% to -30%;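 further: plate controls were DMSO wells for no effect and wells without enzyme for full effect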
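Human LDH5 (2 nM) was incubated with 0.06 mM NADH and 0.2 mM pyruvate for 5 min at room temperature in Tris pH 7.4. Remaining NADH was coupled through diaphorase/resazurin, and resorufin fluorescence was read at 0 and 20 min.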
Nrf2 block = Nrf2 pathway inhibition; A549 ARE-Fluc reporter, luciferase luminescence, 18-24 h; Potency, µM (doses to about 46 µM), for the others: at the top dose activity change, negative = inhibition, hits mostly inhibitors; 360,000 compounds, 2.1% hits; AID 504444; further: potency means the concentration at half of the fitted maximal effect; on the % scale 0 is the no-effect control and ±100 the full control effect; nearly all actives have a fitted effect of over 60% in size
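Cells were seeded and rested 2 h, then exposed to compounds for 18-24 h. CellTiter-Fluor was read first as a viability measure. BugLite was added 15 min before the final luminescent read of ARE-luciferase activity in A549 cells.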
A549 viability = counter-screen for Nrf2 inhibitors: cytotoxicity in A549 cells; A549 ARE-Fluc cells, CellTiter-Fluor viability, 18-24 h; Potency, µM (titrated, usually from 46 µM), for inactives: at the highest dose activity change, negative = cytotoxicity, actives largely listed as inhibitors; 390,000 compounds, 0.16% hits; AID 504648; further: potency means the concentration at half of the fitted maximal effect; on the % scale 0 is the no-effect control and ±100 the full control effect
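A549 ARE_Fluc cells in 5% FBS OPTI-MEM were exposed to compounds in concentration-response for 18-24 h at 37 deg C. Viability was read by CellTiter-Fluor fluorescence (Ex 405/Em 525) after 30 min, before the luciferase read.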
* = called active by the depositor; ? = inconclusive; / = no result shown; [ ] = dose if it differs, or a comment. Unless noted, the call rests on the fitted dose curve; in most records, active means well fitted curve in the direction sought with a large enough effect; inconclusive means small, poorly fitted or top-dose-only effect, or another doubt; inactive means no such curve, though single readings can be large; an effect the other way counts as inactive or inconclusive.

SMILES	12-LOX inh	Nrf2 ARE act	IDH1 R132H inh	LDHA block	Nrf2 block	A549 viability
Cc1ccc(NC(=O)N(Cc2ccc3c(c2)OCO3)C2CCN(Cc3ccccc3)CC2)cc1Cl	45µM*	0%	0%	5	-25%	-12%
CNC(=O)Oc1ccc(-c2cn3cc(C)ccc3n2)cc1	-2%	-3%	18%	-3	1.2µM*	?
CCCn1c(C)cnc1CCNC(=O)c1nn(C)c2ccccc12	78%	/	/	/	/	/
CN(Cc1ccccc1)Cc1cn(C[C@H]2C[C@@H]3CCN2C[C@@H]3C(=O)Nc2ccccc2)nn1	0%	/	/	/	/	/
COc1cccc([C@H]2CN(C(=O)OCC(C)C)[C@@H]3C4CCN(CC4)[C@H]23)c1	24%	/	/	/	/	/
O=C(Nc1cccc(C(F)(F)F)c1)OC[C@H]1C[C@@H]2CCN1C[C@@H]2c1cc(C2CCCC2)nc(-c2ccncc2)n1	50µM*	/	/	/	/	/
C[N+](C)(C)CC1CCC1	28µM*	/	/	1	/	/
Cc1ccc(CNCCc2c[nH]c3ccccc23)cc1	?	/	/	3	/	/
O=C(O)C1CN(Cc2ccoc2)CCN(C(=O)Cc2ccccc2)C1 (stereo not given)	2%	/	/	/	/	/
CCOC(=O)C1(CCc2ccccc2)CCN(Cc2csc(C(C)=O)c2)CC1	-11%	16%	3%	1	15µM*	?
CSc1cccc(NC(=O)C2CCN(C(=O)c3cnn(-c4ccccc4)c3-n3cccc3)CC2)c1	?	7%	0%	-7	23µM*	-22%
COc1ccc(CCNCc2ccc(Br)cc2)cc1	22µM*	/	/	11	/	/
CN(C)c1ccc2c(c1)N=C(c1ccco1)OP2(=S)N1CCOCC1 (stereo not given)	20µM*	13%	4%	8	?	3%
c1ccc(N2CCN(c3ncnc4c3nc3n4CCCC3)CC2)cc1	0%	0%	-10%	-7	23µM*	-13%
ClC1=C(Cl)[C@]2(Cl)[C@@H]3[C@@H](Cl)[C@H]4O[C@H]4[C@@H]3C1(Cl)C2(Cl)Cl	1%	/	/	/	/	/
O=C1NC(=O)C(Sc2ccccc2[N+](=O)[O-])C(=O)N1	10µM*	4%	-2%	17	6%	-10%
N#CC1(c2ccccc2)CCN(C(=O)c2ccc3nccn3c2)CC1	74%	/	/	/	/	/
CC(=O)OC(C)(C)/C=C/C(=O)[C@](C)(O)C1[C@H](O)C[C@@]2(C)C3CC=C4C(C[C@H](O)C(=O)C4(C)C)[C@]3(C)C(=O)C[C@]12C (stereo not given in full)	/	-3%	1%	-2	?	0.65µM*
CCOc1ccc(NCc2cccn2-c2nnc(N3CCC(C(=O)NCC(C)c4ccccc4)CC3)s2)cc1 (stereo not given)	-11%	1%	/	5	15µM*	1%
COC(=O)C1=C(c2ccc(-c3ccccc3)c(F)c2)C[C@@H]2CC[C@H]1N2C(=O)N1CCCC1	?	1%	-10%	1	21µM*	-1%
COc1cc2c(cc1OCc1ccccc1)NC(=O)C21CCN(c2ccnc(C)n2)CC1	4%[176 µM]	/	/	/	/	/
Cc1cccc(NC(=O)CCl)c1	?	/	/	0	/	/
NC(Cc1ccc(N(CCCl)CCCl)cc1)C(=O)O (stereo not given)	/	/	/	11	/	/
Cc1ccc(C)c(N2CCN(C(=O)C3CCCN(S(=O)(=O)c4cccc5nsnc45)C3)CC2)c1 (stereo not given)	-16%	0%	-8%	-11	16µM*	-7%
CN1CCN(c2ccc([N+](=O)[O-])c3no[n+]([O-])c23)CC1	?	-3%	15%	21	?	23µM*
SMILES	12-LOX inh	Nrf2 ARE act	IDH1 R132H inh	LDHA block	Nrf2 block	A549 viability
Cc1c(C(c2ccc(F)cc2)c2c(O)c3ccccc3oc2=O)c(=O)n(-c2ccccc2)n1C (stereo not given)	?	-1%	7%	-5	9%[9.27 µM]	2%
C[N+]1(C)[C@@H]2CC[C@H]1CC(OC(=O)[C@@H](CO)c1ccccc1)C2 (stereo not given in full)	18µM*	0%	-6%	?	-10%	1%
CC1(C)C(C(=O)N2CCN(c3ccc(Cl)cc3)CC2)C1(C)C	0%	0%	2%	-16	-20%	-3%
O=C(Nc1ccc2nc(SCC(=O)N3CCCc4ccccc43)sc2c1)c1cccc(F)c1	-1%	1%	-3%	-17	?	-2%
Cc1ccc(NCc2cccn2-c2nnc(N3CCC(C(=O)NCc4ccc(OC(C)C)cc4)CC3)s2)cc1	-10%	0%	/	-3	26µM*	-15%
Cc1ccc([N+](=O)[O-])[c]2c1[O][Hg]2	0.051µM*	/	/	/	/	/
CSc1ccc(CN2CCN(Cc3ccccc3Cl)CC2)cc1	-24%	0%	4%	-31*	?	0%
CCc1ccc(CNC(=O)C2CCN(C(=O)c3ccc(-n4c(C)cc5ccccc54)s3)CC2)cc1	?	0%	-16%	-5	18µM*	-29%
Cc1nc(-c2ccccc2Br)cc([C@H]2CN3CC[C@H]2C[C@@H]3CNC(=O)Nc2cccc(C#N)c2)n1	28µM*	/	/	/	/	/
O=C(O)CSCC(=O)N1C[C@@H]2C[C@H](C1)c1c(-c3ccccc3F)ccc(=O)n1C2	63%[176 µM]	/	/	/	/	/
CC(=O)c1ccc(NC(=O)OC[C@H]2C[C@@H]3CCN2C[C@@H]3c2cc(C3CCCC3)nc(-c3ccncc3)n2)cc1	-30%	/	/	/	/	/
COc1cccc(C(=O)Nc2ccc3nc(SCC(=O)N(C)c4ccccc4)sc3c2)c1	-8%	0%	6%	-7	?	-18%
CC(C)c1ccc(CNCCc2c[nH]c3ccccc23)cc1	?	/	/	5	/	/
CCOc1ccc(NCc2cccn2-c2nnc(N3CCC(C(=O)NCc4ccc(C)cc4)CC3)s2)cc1	-9%	0%	/	-5	?	-11%
COC(=O)c1ccc(NC(=O)CSc2nc3ccc(N4C(=O)C5C6C=CC(C6)C5C4=O)cc3s2)cc1 (stereo not given)	-12%	0%	-1%	0	18µM*	?
CCC1CN2CCc3cc(OC)c(OC)cc3C2CC1CC1NCCc2c1[nH]c1ccc(O)cc21 (stereo not given)	?	-2%	3%	17	0.52µM*	1.2µM*
CN1CCN(c2ccc([N+](=O)[O-])c(N/N=C3\CN4CCC3CC4)c2)CC1	-23%	0%	-1%	-1	0%	21µM*
Cc1ccc(-n2sc3ccccc3c2=O)cc1	1.1µM*	?	5%	-35*	14%	3%
